Laboratory results as given in PubChem BioAssay.
The source made the active and inactive calls.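 Rule for the calls, unless noted: active = inhibition at or above 50% at 10 µM; inactive = inhibition below 50%.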 Where a SMILES comes first, the peptide text is derived from it. The star is where a group is joined. Boc = CC(C)(C)OC(=O)*

Tests used:
[1] = inhibitors of TNFa-induced NFkB p65 translocation, primary screen, imaging, HUVEC, MLSMR starter and 10KST1 sets (AID 438;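 active = inhibition above 20% together with a positive visual image hit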;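 note: compound added about 3h40 before a 20 min TNFalpha stimulation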;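 for inhibition: signal is the nuclear over cytoplasmic p65 intensity ratio per well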); conditions: HUVEC TNFa-induced p65 nuclear translocation; cell count: measured here: nuclei count (cytotoxicity indicator), at 2.08 µM; inhibition: at 2 µM, stronger effect = higher value, 0% TNFa-plus-vehicle, 100% no-TNFa wells
[2] = inhibitors of mutant huntingtin aggregation, primary screen, imaging, exon1htt(103Q)mCFP cells, high-content imaging (AID 483;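 active = visual image review flags a hit and inhibition of aggregation exceeds 20%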;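 note: compound exposure lasted 3 days before fixation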;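 for nuclei count: percent of the per-plate median nuclei count of sample wells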); conditions: exon1htt(103Q)mCFP cell line, aggregate imaging, at 2 µM; inhibition of aggregation: stronger effect = higher value; nuclei count: measured here: cell count, toxicity
[3] = inhibitors of E-selectin induction by TNFa, primary screen, imaging, HUVEC, immunofluorescence, MLSMR starter and 10KST1 sets (AID 487;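 active = visually confirmed hit in the image check and inhibition above 20%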;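 for inhibition: signal is fraction of cell area covered by stained E-selectin grains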;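 for nuclei count: 100% = median nuclei count of all wells on the same plate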); conditions: HUVEC TNFalpha-induced E-selectin immunofluorescence imaging, at 2 µM; inhibition: stronger effect = higher value; nuclei count: measured here: cell number, toxicity
[4] = target: Voltage-gated potassium channel subunit beta-2 (Rattus norvegicus) (UniProt P62483); assay: KvBeta enzyme negative modulators, primary screen, biochemical, NADPH fluorescence (AID 622;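 active = fluorescence slope higher than the sample average by over 3 SD, cut at about -0.22 in these data, passing the limit was not always enough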;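 note: slope of raw intensity against log time taken from 70 to 1610 s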); conditions: recombinant KvBeta, 4-cyanobenzaldehyde reduction, at 10 µM, stronger effect = higher value
[5] = target: Voltage-gated potassium channel subunit beta-2 (Rattus norvegicus) (UniProt P62483); assay: KvBeta positive modulators, primary screen, biochemical, NADPH fluorescence (AID 623;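 active = NADPH fluorescence slope more negative than the mean of all samples by about 3 SD, 99.7% confidence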;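 note: fluorescence intensity change per second fitted from 20 to 320 s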); conditions: Recombinant KvBeta, NADPH fluorescence decrease slope, 10 min; at 10 µM; stronger effect = lower value
[6] = target: Alpha-2C adrenergic receptor (Homo sapiens) (UniProt P18825); assay: modulators of alpha2C/GIRK thallium flux, primary screen, cell-based, HEK293 alpha2C/GIRK1/2 (AID 624;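 active = fluorescence slope after compound addition differing from the mean of all screened samples at 99.7% confidence, in either direction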;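 note: slope of fluorescence ratio to pre-addition baseline per second over 15 to 24 s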); conditions: thallium flux BTC fluorescence, at 10 µM, actives lie on both sides
[7] = inhibitors of Sendai virus-induced IRF3 signaling, primary screen, TLR/RLR signaling modifier project, cell-based, Sendai virus stimulus, luciferase, 10K MLSCN set (AID 602276); conditions: HEK293 RL24 IRF3 luciferase reporter, at 10 µM, stronger effect = higher value;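 note: firefly luciferase from ISG56 promoter only with Renilla not read in this screen; 0% = Sendai virus plus DMSO and 100% = medium plus DMSO without virus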
[8] = inhibitors of poly I:C-induced TLR3 signaling, primary screen, cell-based, poly I:C stimulus, luciferase, 10K MLSCN set (AID 602277;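 active = inhibition of the reporter signal at or above 50%; inactive = inhibition below 50%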); conditions: HEK293-TLR3 RL24 IRF3 luciferase reporter, at 10 µM, stronger effect = higher value

Chain of Alpha-2C adrenergic receptor (Homo sapiens) (P18825 whole entry, looked up): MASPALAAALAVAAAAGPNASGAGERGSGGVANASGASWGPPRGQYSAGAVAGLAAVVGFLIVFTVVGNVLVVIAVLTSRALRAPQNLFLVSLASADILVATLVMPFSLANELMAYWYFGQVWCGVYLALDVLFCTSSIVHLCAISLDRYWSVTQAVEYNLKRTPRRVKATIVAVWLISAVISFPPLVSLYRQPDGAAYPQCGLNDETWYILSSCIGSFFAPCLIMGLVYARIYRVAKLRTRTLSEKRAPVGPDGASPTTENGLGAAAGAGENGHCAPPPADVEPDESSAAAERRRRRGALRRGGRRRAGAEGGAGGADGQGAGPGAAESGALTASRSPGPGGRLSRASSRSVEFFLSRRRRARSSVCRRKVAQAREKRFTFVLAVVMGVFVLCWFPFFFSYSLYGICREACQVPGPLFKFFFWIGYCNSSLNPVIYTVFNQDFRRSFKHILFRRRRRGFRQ
Chain of Voltage-gated potassium channel subunit beta-2 (Rattus norvegicus) (P62483 whole entry, looked up): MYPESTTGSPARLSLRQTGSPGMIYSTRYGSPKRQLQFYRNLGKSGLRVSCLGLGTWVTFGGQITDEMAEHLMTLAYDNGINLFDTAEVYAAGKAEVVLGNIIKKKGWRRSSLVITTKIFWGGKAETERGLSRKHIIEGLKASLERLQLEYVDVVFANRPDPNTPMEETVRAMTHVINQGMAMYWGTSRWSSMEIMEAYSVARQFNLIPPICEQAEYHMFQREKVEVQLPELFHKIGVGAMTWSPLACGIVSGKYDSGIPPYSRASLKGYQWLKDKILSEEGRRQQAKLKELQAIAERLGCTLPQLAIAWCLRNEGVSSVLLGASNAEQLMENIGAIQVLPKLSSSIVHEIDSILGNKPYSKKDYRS

Structure (SMILES) | cell count [1] | inhibition [1] | inhibition of aggregation [2] | nuclei count [2] [%] | inhibition [3] | nuclei count [3] [%] | fluorescence slope [4] | NADPH fluorescence slope [5] | slope [6] | inhibition [7] | inhibition [8]
COc1ccccc1-n1c(=O)[nH]c2c(C(N)=O)nc(CC(C)C)nc21 | 809 | -0.5% (inactive) | -23.3% (inactive) | 105 | 2.2% (inactive) | 117 | -0.58 (inactive) | -3e-05 (inactive) | 0.00821 (inactive) | 13% (inactive) | 32.3% (inactive)
CCOC(=O)c1oc2ccccc2c1NC(=O)c1cccc(OC)c1OC | 553 | -14.1% (inactive) | -13% (inactive) | 104 | 23.6% (inactive) | 82.8 | -0.616 (inactive) | -1.9e-05 (inactive) | 0.00654 (inactive) | -0.203% (inactive) | -6.33% (inactive)
O=C(c1ccc(Cl)c(F)c1F)N1CCCC1 | 384 | 4.4% (inactive) | -11.4% (inactive) | 112 | -29.8% (inactive) | 70.2 | -0.276 (inactive) | 1.2e-05 (inactive) | 0.00949 (inactive) | -9.75% (inactive) | 11.3% (inactive)
O=S1(=O)CC(N2CCCCC2)C(N2CCCCC2)C1 (stereo not drawn) | 394 | 3.6% (inactive) | 0.2% (inactive) | 110 | -31.5% (inactive) | 107 | -0.587 (inactive) | -1.5e-05 (inactive) | 0.00686 (inactive) | 15.3% (inactive) | 32.7% (inactive)
O=S(=O)(c1ccc2nc(Cc3cccc(C(F)(F)F)c3)[nH]c2c1)N1CCOCC1 | 383 | 1% (inactive) | 0% (inactive) | 88.3 | -277% (inactive) | 105 | -0.615 (inactive) | -2.8e-06 (inactive) | 0.00522 (inactive) | 11.9% (inactive) | 26.3% (inactive)
CC(=O)N1CCN(Cc2ccc(Br)s2)CC1 | 362 | -3.4% (inactive) | 2% (inactive) | 114 | -10.6% (inactive) | 106 | -0.442 (inactive) | -1.9e-05 (inactive) | 0.00639 (inactive) | 13.6% (inactive) | 20.9% (inactive)
CCOC(=O)c1cnc(-n2cc(C)cn2)nc1Nc1ccccc1OC | 750 | -2.8% (inactive) | 17.8% (inactive) | 105 | 12.5% (inactive) | 114 | -0.641 (inactive) | -4.8e-05 (inactive) | 0.0064 (inactive) | 2.82% (inactive) | 10.8% (inactive)
Cc1ccc(NC(=O)CSc2nnc(-c3ccncc3)n2C)cc1C | 822 | -13.9% (inactive) | 18.5% (inactive) | 85 | -44.4% (inactive) | 130 | -0.591 (inactive) | 4.1e-06 (inactive) | 0.00642 (inactive) | -15.3% (inactive) | -22.4% (inactive)
CCOc1ccccc1C(=O)Nc1nnc(CC)s1 | 537 | -12% (inactive) | 12.2% (inactive) | 59.9 | -6.2% (inactive) | 88 | -0.428 (inactive) | -2.5e-05 (inactive) | 0.00564 (inactive) | -6.19% (inactive) | -13.4% (inactive)
CNc1nnc(-c2cccc(N(C)C)c2)s1 | 742 | -5.1% (inactive) | -2.3% (inactive) | 102 | -67.7% (inactive) | 91.1 | -0.135 (active) | -7.2e-06 (inactive) | 0.00491 (inactive) | -27.7% (inactive) | -96.6% (inactive)
CN(C)CC(C(=O)c1ccccc1)c1ccccc1 (stereo not drawn) | 460 | 2.4% (inactive) | -28% (inactive) | 13.4 | 20.2% (inactive) | 113 | -0.251 (inactive) | -1.2e-05 (inactive) | 0.0054 (inactive) | 11% (inactive) | 82.3% (active)
CCOCCCNC(=O)C1CCN(S(=O)(=O)c2c(C)noc2/C=C\c2ccc(OC)cc2)CC1 | 345 | 1.2% (inactive) | 32.8% (inactive) | 99.9 | -122% (inactive) | 114 | -0.36 (inactive) | 3.9e-05 (inactive) | 0.00493 (inactive) | -4.28% (inactive) | 0.813% (inactive)
Cc1nc(NCc2ccc3c(c2)OCO3)c2oc3ccccc3c2n1 | 292 | 12.8% (inactive) | -3.5% (inactive) | 105 | 44.7% (inactive) | 101 | -0.516 (inactive) | 2.5e-05 (inactive) | 0.00488 (inactive) | 4.64% (inactive) | -12% (inactive)
CCOCC(=O)Nc1c(C(=O)Nc2ccc(OC)cc2OC)oc2ccccc12 | 543 | -4.1% (inactive) | 19.2% (inactive) | 93.9 | 52.4% (inactive) | 57.7 | -0.19 (inactive) | -9.5e-06 (inactive) | 0.00574 (inactive) | -20.7% (inactive) | -15.2% (inactive)
O=C(Nc1nnc(COc2ccc(F)cc2)s1)c1cccs1 | 585 | 7.2% (inactive) | 3.9% (inactive) | 126 | -42.4% (inactive) | 104 | -0.52 (inactive) | -2.5e-05 (inactive) | 0.0053 (inactive) | 12.6% (inactive) | 6.8% (inactive)
Cc1cc(C)n(-c2cc(N3CCOCC3)nc(-c3ccccc3)n2)n1 | 323 | -14% (inactive) | -20.5% (inactive) | 105 | -59.2% (inactive) | 114 | -0.385 (inactive) | -1.3e-05 (inactive) | 0.00416 (inactive) | 6.61% (inactive) | 12.6% (inactive)
COC(=O)C1=C(CSCc2ccco2)NC(=O)NC1c1cc(C)ccc1C (stereo not drawn) | 369 | -10.5% (inactive) | -15.1% (inactive) | 115 | -20.5% (inactive) | 109 | -0.423 (inactive) | 3.5e-05 (inactive) | 0.00488 (inactive) | -3.03% (inactive) | -1.57% (inactive)
COc1ccc2cc(CN(CCO)C(=O)c3ccccc3F)c(=O)[nH]c2c1 | 474 | 9.4% (inactive) | -16% (inactive) | 108 | -93% (inactive) | 110 | -0.496 (inactive) | 5.3e-06 (inactive) | 0.00191 (inactive) | -11.1% (inactive) | -5.69% (inactive)
CCOC(=O)Cc1csc(/C(=N/O)C(N)=O)n1 | 638 | 2.7% (inactive) | 0.1% (inactive) | 126 | -62.8% (inactive) | 108 | -0.48 (inactive) | -9.9e-05 (inactive) | 0.00629 (inactive) | 13.2% (inactive) | 15.9% (inactive)
COc1ccccc1NC1=NC(c2ccc(Cl)cc2)N=C(N)N1 (stereo not drawn) | 395 | 5.2% (inactive) | -17.1% (inactive) | 35.1 | -308% (inactive) | 124 | -0.299 (inactive) | -4.5e-05 (inactive) | 0.0046 (inactive) | 29.3% (inactive) | 49.9% (inactive)
O=C(O)C1CC(=O)N(CCOc2ccccc2)C1 (stereo not drawn) | 407 | 4.7% (inactive) | 10.8% (inactive) | 86.7 | -59.8% (inactive) | 101 | -0.41 (inactive) | 4.3e-05 (inactive) | 0.00593 (inactive) | 0.323% (inactive) | 15.8% (inactive)
Cn1cccc1Cc1nnc(SCC(=O)N2CCOCC2)n1-c1ccc(F)cc1 | 585 | 5.8% (inactive) | 26.9% (inactive) | 89.6 | 55.7% (active) | 96.2 | -0.527 (inactive) | -3.5e-05 (inactive) | 0.00693 (inactive) | 12.2% (inactive) | 28.3% (inactive)
CCOC(=O)c1cc(C(C)(C)C)oc1CN | 667 | -1% (inactive) | 1.2% (inactive) | 98.7 | -1.1% (inactive) | 102 | -0.495 (inactive) | -4.4e-05 (inactive) | 0.00475 (inactive) | 15.2% (inactive) | 21.7% (inactive)
CCOc1ccc(-c2nnc3sc(-c4c(OC)cccc4OC)nn23)cc1 | 434 | 2.8% (inactive) | 0.4% (inactive) | 102 | -65.6% (inactive) | 111 | -0.609 (inactive) | -3.7e-05 (inactive) | 0.00506 (inactive) | 10.1% (inactive) | 3.17% (inactive)
CCCCCn1c(CCNC(=O)CCC)nc2ccccc21 | 635 | 3.4% (inactive) | -4.9% (inactive) | 55 | -30.5% (inactive) | 104 | -0.552 (inactive) | -4.5e-05 (inactive) | 0.00652 (inactive) | 10.2% (inactive) | 40.2% (inactive)
CC1Cc2ccccc2N1S(=O)(=O)c1cccc(C(=O)OCC(=O)NC2CCS(=O)(=O)C2)c1 (stereo not drawn) | 657 | 0.7% (inactive) | 6.3% (inactive) | 103 | -92% (inactive) | 112 | -0.625 (inactive) | -4.3e-05 (inactive) | 0.00343 (inactive) | 20.6% (inactive) | 29.8% (inactive)
CC(NC(=O)OC(C)(C)C)C(=O)N1CCCC1C(=O)NC(Cc1ccccc1)C(N)=O (stereo not drawn) (Boc-Ala-Pro-Phe-NH2; configuration not given here) | 220 | 9.7% (inactive) | -15.1% (inactive) | 85.5 | -30.7% (inactive) | 93.1 | -0.498 (inactive) | -3.8e-06 (inactive) | 0.00536 (inactive) | 19.8% (inactive) | 22.4% (inactive)
COC(=O)C1=C(C)Nc2nnnn2C1c1cccs1 (stereo not drawn) | 536 | -8.8% (inactive) | -0.9% (inactive) | 107 | -19.9% (inactive) | 62.5 | -0.599 (inactive) | -6.8e-05 (inactive) | 0.0058 (inactive) | 4.45% (inactive) | 20.5% (inactive)
